# The supplement of paper PMC9254222
# The full ranking holds about 1,100 compounds; the median of “Renilla luciferase signal (cell health) relative to plate median” is about 0.97, and the highest 2% start at about 1.6. Shown is part of a subset that was picked to be rich in the highest values.
# System: HEK293T (UBE3A T485A transfected, BAR Wnt reporter)
# Test: Renilla luciferase signal (cell health) relative to plate median (fold (linear ratio)); higher = higher Renilla signal
# Settings: 24 h
# Procedure, shortened: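 Chemicals at 0.01–100 uM were left on transfected HEK293T cells for 24 h, after a four-hour wait following transfection. The cells held a BAR firefly luciferase Wnt reporter, TK-Renilla and an expression plasmid. Wnt activity, as the firefly/Renilla ratio from a Dual-Glo luciferase readout, and cell health, as raw Renilla, were median-centred within each plate. Results average four biological replicates.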
SMILES,Renilla luciferase signal (concentration: 0.01 uM),Renilla luciferase signal (concentration: 0.1 uM),Renilla luciferase signal (concentration: 1 uM),Renilla luciferase signal (concentration: 10 uM),Renilla luciferase signal (concentration: 100 uM)
N#Cc1c(Cl)cccc1Cl [Dichlobenil],0.873,0.853,1.03,0.992,1.96
CCCCN(CC)c1c([N+](=O)[O-])cc(C(F)(F)F)cc1[N+](=O)[O-] [Benfluralin],1.12,0.838,0.99,0.917,1.31
"COc1cc(-c2ccc(N)c(OC)c2)ccc1N [3,3'-Dimethoxybenzidine]",–,0.89,0.92,0.684,0.388
c1ccc(OP(Oc2ccccc2)Oc2ccccc2)cc1 [Triphenyl phosphite],–,1.06,1.18,1.24,1.16
O=C(Nc1ccccc1)Nc1cnns1 [Thidiazuron],1.1,1.07,1,0.921,0.135
CCSC(=O)N(CC)C1CCCCC1 [Cycloate],0.797,0.996,0.924,1.01,1.15
CCCCSP(=O)(SCCCC)SCCCC [Tribufos],1.14,0.609,0.976,0.82,0.728
CC(C)CCCCCCCOC(=O)c1ccccc1C(=O)OCCCCCCCC(C)C,–,1.21,1.01,1.1,1.26
CCCOc1nn(C(=O)[N-]S(=O)(=O)c2ccccc2C(=O)OC)c(=O)n1C.[Na+] [Propoxycarbazone-sodium],1.17,1.21,1.03,0.975,1.2
N#CN [Cyanamide],0.837,0.715,0.775,0.84,1.25
"Cc1cccc(N)c1N [2,3-Diaminotoluene]",–,0.728,0.75,0.772,0.198
C[n+]1ccc(-c2cc[n+](C)cc2)cc1 [Paraquat],0.802,0.782,0.9,0.995,2.18
NC1=NC(O)C2C3OC4(O)OC(C(O)C2(N1)C4O)C3(O)CO (centres undefined) [Tetrodotoxin (TTX)],1.02,0.976,0.904,1.03,2.57
CN(C)C(=O)Nc1cccc(C(F)(F)F)c1 [Fluometuron],1.01,0.858,0.955,0.915,1.74
"CCC12COCN1COC2 [5-Ethyl-1-aza-3,7-dioxabicyclo[3.3.0]octane]",–,0.93,1.08,1.1,1.35
CSC1=N[C@@](C)(c2ccccc2)C(=O)N1Nc1ccccc1 [Fenamidone],0.641,0.774,0.785,0.525,0.165
"COc1cc(-c2ccc(N)c(OC)c2)ccc1N.Cl.Cl [3,3'-Dimethoxybenzidine dihydrochloride]",–,0.847,0.823,0.799,0.158
